Assay results from PubChem BioAssay AID1851 (National Center for Advancing Translational Sciences (NCATS), 2009).
Among all 16,000 compounds or so, about 5,100 (32%) were called active. About 25% were inconclusive and are not listed. Some of the results follow. Values without a mark were called inactive. Calls follow the shape of the dose curve; as a rule, active = well fitted curve in the direction sought with a large enough effect; inconclusive = small, poorly fitted or top-dose-only effect, or effect the other way; inactive = no such curve, though single readings can be large or run the other way.

Each molecule was assayed against Cytochrome P450 3A4 (Homo sapiens) (UniProt P08684) (assay: Cytochrome panel assay with activity outcomes). Details: recombinant CYP, pro-luciferin dealkylation, luminescence, p450-cyp3a4; series mostly up to 57.1 µM; activity, negative = inhibition: at the top concentration.
% is scaled to controls: 0 for no effect and ±100 for the full control effect.

Cytochrome P450 3A4 (Homo sapiens), sequence (P08684 whole entry, looked up): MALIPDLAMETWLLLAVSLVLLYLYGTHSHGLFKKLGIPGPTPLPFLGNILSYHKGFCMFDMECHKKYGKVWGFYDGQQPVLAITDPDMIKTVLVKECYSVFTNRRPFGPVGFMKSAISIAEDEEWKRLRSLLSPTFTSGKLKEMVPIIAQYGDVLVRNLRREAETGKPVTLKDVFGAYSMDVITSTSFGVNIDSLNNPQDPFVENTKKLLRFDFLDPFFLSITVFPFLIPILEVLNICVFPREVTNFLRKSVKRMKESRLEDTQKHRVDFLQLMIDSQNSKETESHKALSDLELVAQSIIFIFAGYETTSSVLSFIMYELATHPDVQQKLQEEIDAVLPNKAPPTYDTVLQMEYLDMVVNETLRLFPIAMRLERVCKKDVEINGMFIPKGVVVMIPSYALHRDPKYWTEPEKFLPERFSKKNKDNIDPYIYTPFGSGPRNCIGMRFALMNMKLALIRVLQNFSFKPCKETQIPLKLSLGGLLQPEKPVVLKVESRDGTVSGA

| SMILES | activity, negative = inhibition | AC50 |
| --- | --- | --- |
| Cn1cccc1C(=O)N1CCC[C@@]2(CCN(c3ccncc3)C2)C1 |  | 1 µM (active) |
| Nc1nc2c(ncn2[C@@H]2C=C[C@@H](CO)C2)c(=O)[nH]1 | -2.95% [at 11.4 µM] |  |
| C[N+](C)(C)CCN(Cc1ccc(Cl)cc1)c1ccccn1 | 15.1% |  |
| Cc1ccc(C)c(OCCCC(C)(C)C(=O)O)c1 | 5.28% [at 25.6 µM] |  |
| CC(=O)Nc1ccc(OCC(O)Cn2cnc3ccccc32)cc1 (stereo unspecified) |  | 14.1 µM (active) |
| CCCCN1CCC(CCC(=O)c2cc(Cl)c(N)cc2OC)CC1 | -12.3% |  |
| COc1cc(C(=O)NCC(c2cccnc2)N2CCN(C)CC2)cc(OC)c1OC (stereo unspecified) | -2.25% |  |
| Cc1nc2c(n1C1CCCCC1)C(=O)c1ccccc1C2=O |  | 14.1 µM (active) |
| COCOc1ccc(Br)cc1C(=O)[C@H]1O[C@H]1c1cccc(OC)c1 |  | 3.98 µM (active) |
| CC(C)n1c(N2CCN(C(=O)Nc3ccccc3)CC2)nc2ccccc21 | -29.4% |  |
| Cc1noc(C)c1-c1nccc(NC2CC2)n1 |  | 2.51 µM (active) |
| CC(C)NC(=O)N1CCC2(CC1)CCN(C(=O)c1cccn1C)CC2 | -9.8% |  |
| Cc1ccc(C(=O)c2cn[nH]c2-c2cc(Cl)ccc2O)cc1 |  | 3.98 µM (active) |
| COc1ccccc1CNc1ccnc(-c2ccccc2OC)n1 |  | 15.8 µM (active) |
| O=C(CSc1cccc2cccnc12)OCC(=O)c1ccccc1 | 10.1% [at 2.29 µM] |  |
| COc1c(Cl)cc(Cl)cc1CNCCNCC(C)O (stereo unspecified) | 15.3% |  |
| CCOC(=O)c1c(C)nc2c(c1-c1ccc(OC)cc1)C(=O)CC(C)(C)C2 |  | 10 µM (active) |
| CCCc1cc2c(n1CCc1ccc(Cl)cc1)C(C)C1CN(C(=O)c3ccccc3)C(C)(C(=O)OC)C21 (stereo unspecified) |  | 5.01 µM (active) |
| O=C(CN1CCN(S(=O)(=O)c2ccc(Cl)cc2)CC1)Nc1ccc2c(c1)OCO2 |  | 1 µM (active) |
| COc1ccc(C(=O)NN)cc1COc1ccc(Br)cc1 |  | 1.26 µM (active) |
| COCCn1c(=O)cnc2cnc(Nc3ccccc3)nc21 | -22.2% |  |
| CN(C)c1ncc2nc(-c3ccc(F)cc3)c(=O)n(C[C@H]3CCCO3)c2n1 | -4.69% |  |
| CN(/C=C/C(=O)C(F)(F)F)Cc1ccccc1 | 7.08% |  |

| SMILES | activity, negative = inhibition | AC50 |
| --- | --- | --- |
| Cc1ccc(C(=O)NC(=S)Nc2cccc3nsnc23)cc1 | -8.47% |  |
| Cc1ccc(S(=O)(=O)N[C@H](C(=O)N2CCC(C(=O)NCC(=O)O)CC2)C(C)C)cc1 | -18.8% |  |
| CCCc1cc2c(=O)c(-c3ccc4c(c3)OCCO4)coc2cc1OC(=O)c1ccco1 | 9.62% [at 2.29 µM] |  |
| CCN(CC)CCCNC(=O)CC1Sc2ccccc2NC1=O (stereo unspecified) | 6.35% |  |
| CCOc1ccc(-n2ccnc2SCC(=O)Nc2nnc(C)s2)cc1 |  | 14.1 µM (active) |
| CCOc1ccc(CCNC(=O)C2CC(=O)N(C3CCCC3)C2)cc1OCC (stereo unspecified) |  | 14.1 µM (active) |
| c1ccc2c(N3CCOCC3)nc(-c3ccoc3)nc2c1 |  | 6.31 µM (active) |
| C[C@H](CO)NC(=O)[C@@H]1C[C@H]1[C@@H](NP(=O)(c1ccccc1)c1ccccc1)c1ccccc1 |  | 12.6 µM (active) |
| COC(=O)[C@@]1(Cc2ccc(OC)cc2)[C@H]2c3cc(C(=O)N4CCCC4)n(CCn4cc([N+](=O)[O-])nc4C)c3C[C@H]2CN1C(=O)c1ccccc1 |  | 3.98 µM (active) |
| O=C(N/N=C/c1ccccn1)c1ccc(Br)o1 | 1.3% |  |
| O=C1CC(N2CCOCC2)C(=O)N1c1cccc(Cl)c1 (stereo unspecified) | -3.01% |  |
| Cc1ccc(/C=C2\SC(=S)N(CCCC(=O)Nc3ccccn3)C2=O)cc1 | -14.5% [at 2.29 µM] |  |
| COc1cc(CNCCN2CCOCC2)ccc1OCc1ccccc1Cl |  | 15.8 µM (active) |
| Cc1ccc(Nc2nnc(-c3ccc4c(c3)OCO4)o2)c(C)c1 |  | 3.16 µM (active) |
| CC(=O)NN1C(=O)c2ccc(Oc3cccc([N+](=O)[O-])c3)cc2C1=O | -11.8% |  |
| COCC(=O)N1CCC2(CC1)CCN(c1ccccn1)CC2 | 3.62% |  |
| O=C(COc1ccc([N+](=O)[O-])cc1)NCc1ccccc1 | -8.35% |  |
| Cc1ccc(NC(=O)C2CCN(S(C)(=O)=O)CC2)cc1 | 0.664% [at 2.29 µM] |  |
| COC(=O)CN(c1ccccn1)S(=O)(=O)c1ccccc1 | -3.69% |  |
| CCN1C(=O)C(O)(C2COC(C)(C)CC2=O)c2ccccc21 (stereo unspecified) | -1.6% |  |
| O=C(Nc1ccccc1)N1CCC2(CC1)CCN(C(=O)c1csnn1)CC2 | -6.26% |  |
| CCC/C=C(\CCC)C(NS(=O)(=O)c1ccc(-c2ccccc2)cc1)c1ccc(C(=O)OC)cc1 (stereo unspecified) | 6.7% |  |
| COC(=O)NCC(c1cccnc1)N1CCN(c2ccccc2OC)CC1 (stereo unspecified) |  | 12.6 µM (active) |

| SMILES | activity, negative = inhibition | AC50 |
| --- | --- | --- |
| C#CCCCO/N=C1/C[C@@H](O)[C@@H](O)[C@@H]2[C@@H]3C(=O)N(CC)C(=O)[C@H]3CC[C@@H]12 | -23.5% [at 11.4 µM] |  |
| Cc1nc2cnc(N3CCNCC3)nc2n(Cc2cccs2)c1=O |  | 3.16 µM (active) |
| CCC(C)N1C(=O)C2C(C(=O)Nc3cccc(OC)c3)C3C=CC2(O3)C1C(=O)NC1CCCCC1C (stereo unspecified) |  | 15.8 µM (active) |
| CCOc1ccc2ccccc2c1C(=O)N[C@@H]1C(=O)N2[C@@H]1SC(C)(C)[C@@H]2C(=O)O | -1.29% [at 25.6 µM] |  |
| COc1ccccc1-c1cc(N(C)Cc2ccco2)ncn1 | -15.2% |  |
| CCCCCCCCCCCCCCCCCCOC[C@@H](COP(=O)([O-])OCC[N+](C)(C)C)OC | 3.29% |  |
| O=c1c(-c2nnc(SCc3ccc(Cl)cc3Cl)o2)cccn1Cc1ccccc1 |  | 22.4 µM (active) |
| O=C(NCCc1ccccc1)N1c2ccccc2Sc2ccccc21 |  | 14.1 µM (active) |
| Cc1ccc([N+](=O)[O-])cc1NC(=S)NC(=O)C(C)(C)C | 10.2% |  |
| Cc1ccc(C(=O)Nc2ccc(N3CCOCC3)nc2)cc1 | -10.3% |  |
| CC(C)NC(=O)N1CC2(CCN(C(=O)c3cc(C(F)(F)F)cc(C(F)(F)F)c3)CC2)C1 | -10.5% |  |
| O=C(Nc1ccc(F)cc1)c1ccc(-n2ccnc2)nc1 |  | 0.126 µM (active) |
| CC(C)=CC(=O)Nc1nnc(C(C)C)s1 | 15.7% [at 2.29 µM] |  |
| Cc1cccc(NC(=O)C23CCC(C)(C2Br)C3(C)C)c1 (stereo unspecified) |  | 12.6 µM (active) |
| Cn1cccc1C(=O)N1CCC2(CC1)CCN(c1ccncc1)CC2 | -27.5% |  |
| NS(=O)(=O)c1cc(C(=O)O)c(O)c2ccccc12 | -3.6% [at 11.4 µM] |  |
| O=C(NC1CCCC1)C(c1ccc(F)cc1)N(Cc1ccc(F)cc1)C(=O)c1ccn[nH]1 (stereo unspecified) | -28.2% [at 2.29 µM] |  |
| C=CCn1c(SCc2ccc3c(c2)OCO3)nc2scc(-c3ccco3)c2c1=O |  | 2.82 µM (active) |
| O=C1CC(c2ccc3c(c2)OCO3)CN1 (stereo unspecified) | -2.08% [at 2.29 µM] |  |
| CC#CCOC(=O)c1c(C)nc2sc3c(c2c1N)CC[C@@H](O)C3 |  | 3.16 µM (active) |
| Cc1ccn2c(NC(=O)c3ccccc3)c(-c3cccs3)nc2c1 |  | 7.94 µM (active) |
| Cc1ccc(C(=O)N/C(=C\c2ccc([N+](=O)[O-])cc2)C(=O)NCCc2ccccc2)cc1 |  | 0.282 µM (active) |
| COc1ccc2nc(N3CCCC(C(=O)NCCCN4CCN(C)CC4)C3)sc2c1 (stereo unspecified) | -20.9% |  |

| SMILES | activity, negative = inhibition | AC50 |
| --- | --- | --- |
| Cn1c(=O)c2[nH]c(CCCCC(=O)O)nc2n(C)c1=O | -10.1% [at 11.4 µM] |  |
| O=S(=O)(c1ccc(Cl)cc1)c1cnc(-c2cccnc2)nc1-c1ccccc1 |  | 8.91 µM (active) |
| OCCN(Cc1ccccc1)Cc1cccc(Cl)c1Cl | 9.74% [at 11.4 µM] |  |
| Cc1cccc(CNc2ncncc2-c2ccccc2C(F)(F)F)c1 |  | 0.0794 µM (active) |
| O=C(COc1ccc2ccccc2c1Br)NNC(=O)Nc1ccccc1 |  | 14.1 µM (active) |
| NS(=O)(=O)c1ccc(CCNC(=O)C2CCCN2C(=O)OCc2ccccc2)cc1 (stereo unspecified) |  | 12.6 µM (active) |
| Cc1nn(-c2ccccc2)c(Cl)c1/C=N/NC(=O)c1ccco1 | 6.52% |  |
| CN(C)Cc1c[nH]c2nc[nH]c(=O)c12 | -2.68% [at 11.4 µM] |  |
| CCOc1cc(C2NN=C(c3ccccc3)S2)ccc1OCc1ccccc1Cl (stereo unspecified) | 7.68% [at 2.29 µM] |  |
| COC(=O)c1ccc(NC(=O)c2cc3sccc3n2C)cc1 | -90.9% |  |
| Cc1ccc(C(=O)N/N=C\c2ccc[nH]2)cc1[N+](=O)[O-] | 16.8% [at 2.29 µM] |  |
| CCNCc1cc(OCC)c(OCC(=O)NCCc2ccccc2)cc1Cl |  | 0.447 µM (active) |
| CCNc1nnc(-c2ccncc2)s1 | -14.1% [at 11.4 µM] |  |
| N#Cc1c(N)nc2c(c1-c1cccc(O)c1)CCCCCC2 |  | 4.47 µM (active) |
| CCN1CCc2nc(NC(=O)c3ccc4c(c3)OCCO4)sc2C1 |  | 14.1 µM (active) |
| CCOC(=O)c1sc2nc3c(cc2c1N)COC(C)(CC)C3 (stereo unspecified) | 1.93% [at 11.4 µM] |  |
| COc1ccc(-c2nc3cnc(N4CCN(C)CC4)nc3n(C)c2=O)cc1 | 18.8% |  |
| COCCCNC(=O)C1CCC(=O)N1Cc1ccccc1Cl (stereo unspecified) | -20.1% [at 11.4 µM] |  |
| NC(=O)NC(=O)Nc1ccccc1Cl | -6.66% |  |
| CC(C)CC(c1nnnn1C(C)C)N1CCN(c2ccccc2)CC1 (stereo unspecified) |  | 3.98 µM (active) |
| C[C@H]1/C=C\CC(=O)OC[C@H](C)C(=O)N2CCC[C@@H]2C(=O)OC1 | -17.6% [at 11.4 µM] |  |
| COC(=O)[C@@]1(Cc2ccccc2)[C@H]2c3cc(C(=O)N4CCCC4)n(Cc4nc5ccccc5[nH]4)c3C[C@H]2CN1C(=O)c1ccccc1 |  | 1.26 µM (active) |
